# In PubChem BioAssay (EPA / NIEHS):
# The source made the active and inactive calls. The calls were made as follows: active = hit-call score of the fitted dose curve at least 0.9, where 1 is the maximum; inactive = score below 0.9.
# Read-out: Phosphatase and tensin (PTEN), PTEN (gene 5728)
# Test: LTEA_HepaRG_PTEN: Life Technologies and Expression Analysis (LTEA) Assay for Phosphatase and tensin (PTEN) using HepaRG (AID 2283523)
# Settings: mRNA level, 48 h; actives raise or lower the signal
# Method: LTEA_HepaRG is a cell based, multiplexed-readout assay that uses HepaRG, a human liver cell line, with measurements taken at 48 hours after chemical dosing on a 96-well plate.LTEA_HepaRG_PTEN is one of 102 assay component(s) measured in the LTEA HepaRG cell culture assay. It is a marker of Cell proliferation, survival, death.Data from the assay component LTEA_HepaRG_PTEN was analyzed into 1 endpoint. This assay endpoint, LTEA_HepaRG_PTEN, was analyzed with bidirectional fitting relative to DMSO as the negative control and baseline of activity. Using a type of inducible reporter, measures of mRNA induction for gain or loss-of-signal activity can be used to understand regulation of transcription factor activity. To generalize the intended target to other relatable targets, this assay endpoint is annotated to the phosphatase intended target family, where the subfamily is dual-specific phosphatase.
# A total of 1060 chemcials from the ToxCast library were tested in eight-point concentration-response experiments. Cell culture and cytotoxicity assays were conducted at Thermo Fisher Scientific's Custom Services facility (Madison, WI). A single lot of human HepaRG cells (Thermo Fisher Scientific, Frederick, MD) was used for the cell culture experiments. 96-well format collagen type I coated plates of human HepaRG cells were prepared using established methods. Briefly, cryopreserved HepaRG cells were thawed, plated at a density of approximately 100,000 cells/well in HepaRG Thaw, Plate, and General Purpose media (HPRG770, Thermo Fisher Scientific), and incubated for 48 hours. 0.5% DMSO was selected as vehicle control to balance the requisite need of DMSO in HepaRG cultures to maintain differentiation (for example, baseline metabolism, proportions of hepatocytes vs. cholangiocytes), while enabling further hepatic receptor pathway activation (for example, PXR and CAR) in response to chemical exposure. 48 hours after plating, the culture medium was replaced with HepaRG Serum-Free Incudtion Media. Cells were exposed to each test chemical in duplicate and maintained in CO2 incubators for another 48 hours. Chemical plates were thawed to room temperature and 200x concentrations of treatment groups were prepared. 8-point conentration-reponse curves were made with the highest exposure at 100 uM, followed by half-log dilutions, all in 0.5% DMSO. Each test plate contained variouse controls, induction positive controls (1mM phenobarbital), cytotoxicity positive controls ([…] aflatoxin B1), vehicle controls (0.5% DMSO), and total lysis controls (0.5% DMSO). Cell morphology images were taken using an Essen IncuCyte FLR automated microscope, with six 96-well plates imaged in about 24 minutes. Images were captured and exported and JPEG files. Spent culture media was transfered to black-well plates for the LDH assay, and remaining media was sorted at -80 C for later use. Cells were treated with RLT buffer and frozen until shipped for gene expression analysis. Total RNA was isolated from the cell suspension in 75 uL of Buffer RLT (Qiagen, Germantown, MD 20874) by Quintiles/Expression Analysis (Durham, NC) using a custom isolation procedure. Total RNA from each plate well was transferred to a preamplification plate. Fluidigm's 96.96 Dynamic ArrayTM (Fluidigm, Amsterdam, the Netherlands) technology was used for gene expression analyses by quantitative reverse transcription polymerase chain reaction (qRT-PCR, performed by Quintiles/Expression Analysis, Durham, NC)89. Standard TaqManTM Assays (Applied Biosystems/ThermoFisher Scientific, Foster City, CA) were used to assess the expression of 93 genes selected based on their selectivity and sensitivity to important hepatic receptors known to be modulated by environmental chemicals; importance in human hepatocyte functionality; and hepatotoxicity. […]
Structure (SMILES),outcome,AC50
Cc1[nH]nc2c1N=C(c1ccccc1Cl)c1cc([N+](=O)[O-])ccc1N2,inactive,
CCCCC=O,inactive,
CCCCCCCCCCCCCCC,inactive,
N=C(N)c1ccc(OCCCCCOc2ccc(C(=N)N)cc2)cc1,,29.9 µM (active)
CCC(C)c1ccccc1O (stereo not given),inactive,
CN(C)CCOC(c1ccccc1)c1ccccc1,inactive,
O=C(c1ccccc1)c1ccccc1,inactive,
O=C(CCCN1CCC(O)(c2ccc(Cl)cc2)CC1)c1ccc(F)cc1,inactive,
OCC(CO)(CBr)CBr,inactive,
CS(=O)(=O)c1ccc([C@@H](CC2CCCC2)C(=O)Nc2cnccn2)cc1Cl,inactive,
CN(Cc1cnc2nc(N)nc(N)c2n1)c1ccc(C(=O)N[C@@H](CCC(=O)O)C(=O)O)cc1,inactive,
O=C1NS(=O)(=O)c2ccccc21,inactive,
CCCCC(CC)C(=O)O (stereo not given),inactive,
CCCCc1oc2ccccc2c1C(=O)c1cc(I)c(OCCN(CC)CC)c(I)c1,inactive,
CC(=O)Nc1ccc(O)cc1,inactive,
